Measurements taken from PubChem BioAssay (NCI).
Values joined by “and” are separate entries in the source; they are usually repeats but may differ in a detail not shown here. Identical values can stand only once. About 79,000 compounds went through this panel and 15% of them were active in at least one assay; those are over-represented in the sample as a whole. Active and inactive are the calls of the source. No stated cut-off is given here; in the data, active means growth inhibition above about 70%; inactive means the rest.

How the values were obtained:
[1] = NCI Yeast Anticancer Drug Screen. Data for the rad52 strain (AID 147);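 further: 0% = growth of vehicle-treated control cultures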; settings: S. cerevisiae rad52 mutant growth inhibition, stronger effect = higher value
Procedure, shortened: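 Genetically altered yeast (DNA damage repair defect) treated with compound; inhibition calculated relative to vehicle.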

[2] = NCI Yeast Anticancer Drug Screen. Data for the wt1 strain (AID 149);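 further: 0% = growth of vehicle-treated wt1 cultures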; settings: S. cerevisiae wt1 strain (SPY 50644) growth inhibition, stronger effect = higher value
Procedure, shortened: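 Each compound is tested on wt1 yeast and the loss of growth versus vehicle gives the inhibition value.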

[3] = NCI Yeast Anticancer Drug Screen. Data for the mgt1 strain (AID 153); settings: S. cerevisiae mgt1 mutant growth inhibition, stronger effect = higher value
Procedure, shortened: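 Read-out: yeast growth inhibition vs vehicle control. Strain mgt1, drawn from a panel altered in DNA damage repair or cell cycle control.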

[4] = NCI Yeast Anticancer Drug Screen. Data for the rad50 strain (AID 155);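 further: 0% = growth of vehicle-only cultures of the same strain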; settings: S. cerevisiae rad50 strain growth inhibition, stronger effect = higher value
Procedure, shortened: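 Vehicle-treated cultures provide the reference for the growth inhibition reported for compound-exposed, repair-deficient yeast.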

[5] = NCI Yeast Anticancer Drug Screen. Data for the mec2-1 strain (AID 157); settings: S. cerevisiae mec2-1 strain, stronger effect = higher value
Procedure, shortened: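 Cells of the genetically defined mec2-1 yeast strain are incubated with test compound. Inhibition of growth is calculated against vehicle-treated controls.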

[6] = NCI Yeast Anticancer Drug Screen. Data for the rad14 strain (AID 159);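 further: 0% = growth of vehicle-treated control cultures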; settings: S. cerevisiae rad14 strain growth inhibition, stronger effect = higher value
Procedure, shortened: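 Inhibition of growth is reported for a repair-deficient yeast mutant following compound treatment, calculated relative to cultures that received vehicle.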

[7] = NCI Yeast Anticancer Drug Screen. Data for the sgs1 mgt1 strain (AID 161);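 further: 0% = growth of cultures given vehicle only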; settings: S. cerevisiae sgs1 mgt1 strain, stronger effect = higher value
Procedure, shortened: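 Mutant yeast exposed to compound; growth scored against vehicle-only wells.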

[8] = NCI Yeast Anticancer Drug Screen. Data for the CLN2oe strain (AID 163);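 further: 0% = growth of vehicle-only control cultures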; settings: S. cerevisiae CLN2oe strain, stronger effect = higher value
Procedure, shortened: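 Strain altered in cell-cycle control, incubated with compound; growth compared to solvent-treated controls.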

[9] = NCI Yeast Anticancer Drug Screen. Data for the cln2 rad14 strain (AID 165);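 further: 0% = growth equal to vehicle treated cultures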; settings: S. cerevisiae cln2 rad14 strain, stronger effect = higher value
Procedure, shortened: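 The screen exposed genetically defined yeast (cln2 rad14) to test compounds and scored growth inhibition relative to vehicle-treated controls.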

[10] = NCI Yeast Anticancer Drug Screen. Data for the bub3 strain (AID 167); settings: S. cerevisiae bub3 mutant strain, stronger effect = higher value
Procedure, shortened: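 Mutant yeast screening strain plus compound; vehicle-treated cultures serve as the 0% inhibition reference.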

[11] = NCI Yeast Anticancer Drug Screen. Data for the wt2 strain (AID 169); settings: S. cerevisiae wt2 strain growth inhibition, stronger effect = higher value
Procedure, shortened: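 Steps: yeast strain treated with compound; growth recorded; inhibition calculated relative to cultures given vehicle alone.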

[12] = NCI Yeast Anticancer Drug Screen. Data for the mlh1 strain (AID 171);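 further: 0% = growth of vehicle-treated control cultures of the same strain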; settings: S. cerevisiae mlh1 strain growth inhibition, stronger effect = higher value
Procedure, shortened: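 Yeast screen: mutant strain plus compound, growth scored against vehicle control wells.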

[13] = NCI Yeast Anticancer Drug Screen. Data for the sgs1 strain (AID 173);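 further: 0% = growth of vehicle-only control cultures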; settings: S. cerevisiae sgs1 mutant, stronger effect = higher value
Procedure, shortened: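 Inhibition of yeast growth served as the measure. The mutant strain was treated with each compound, and growth was normalised to cultures receiving vehicle alone.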

[14] = NCI Yeast Anticancer Drug Screen. Data for the mlh1 rad18 strain (AID 175); settings: S. cerevisiae mlh1 rad18 strain growth inhibition, stronger effect = higher value
Procedure, shortened: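 Compound-treated yeast growth, normalised to vehicle controls. Strain bears defined DNA repair mutations.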

[15] = NCI Yeast Anticancer Drug Screen. Data for the rad18 strain (AID 177); settings: S. cerevisiae rad18 mutant growth inhibition, stronger effect = higher value
Procedure, shortened: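 Inhibition values reflect reduced yeast growth compared with vehicle-treated controls, using a strain engineered with a DNA damage repair defect.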

[16] = at 5.0 µM (retest, dose inferred, filed as 0.5)
[17] = at 50.0 µM (retest, dose inferred, filed as 5.0)

Measured: growth inhibition

O=[N+]([O-])c1cc(F)c(F)cc1Sc1cc(F)c(F)cc1[N+](=O)[O-]
inactive: [1]; at 1.2 µM 6% | [1]; at 3.7 µM 37% | [2]; at 1.2 µM -4% | [2]; at 3.7 µM 8% | [3]; at 1.2 µM -4% | [3]; at 3.7 µM 3% | [4]; at 1.2 µM 6% | [4]; at 3.7 µM 27% | [4]; [16] 66% | [5]; at 1.2 µM -2% | [5]; at 3.7 µM 14% | [5]; [16] -2% | [6]; at 1.2 µM 1% | [6]; at 3.7 µM 17% | [7]; [16] 64% | [8]; at 1.2 µM -2% | [8]; at 3.7 µM 1% | [9]; [16] 27% | [10]; at 1.2 µM -3% | [10]; at 3.7 µM 5% | [10]; [16] 49% | [11]; at 1.2 µM 0% | [11]; at 3.7 µM 12% | [12]; at 1.2 µM 0% | [12]; at 3.7 µM 7% | [13]; at 1.2 µM 6% | [13]; at 3.7 µM 32% | [15]; at 1.2 µM 38% | [15]; at 3.7 µM 69%
active: [1]; at 11.0 µM 92% | [1]; at 33.0 µM 98% | [1]; at 100.0 µM 97% | [2]; at 11.0 µM 85% | [2]; at 33.0 µM 98% | [2]; at 100.0 µM 98% | [3]; at 11.0 µM 80% | [3]; at 33.0 µM 99% | [3]; at 100.0 µM 96% | [4]; at 11.0 µM 91% | [4]; at 33.0 µM 98% | [4]; [17] 98% | [4]; at 50.0 µM 98.4% | [4]; at 100.0 µM 97% | [5]; at 11.0 µM 83% | [5]; at 33.0 µM 99% | [5]; [17] 98% | [5]; at 50.0 µM 98.5% | [5]; at 100.0 µM 98% | [6]; at 11.0 µM 83% | [6]; at 33.0 µM 98% | [6]; at 100.0 µM 97% | [7]; [17] 98% | [7]; at 50.0 µM 98.3% | [8]; at 11.0 µM 75% | [8]; at 33.0 µM 99% | [8]; at 100.0 µM 95% | [9]; [17] 97% | [9]; at 50.0 µM 96.8% | [10]; at 11.0 µM 76% | [10]; at 33.0 µM 98% | [10]; [17] 97% | [10]; at 50.0 µM 98.5% | [10]; at 100.0 µM 98% | [11]; at 11.0 µM 91% | [11]; at 33.0 µM 99% | [11]; at 100.0 µM 96% | [12]; at 11.0 µM 90% | [12]; at 33.0 µM 99% | [12]; at 100.0 µM 97% | [13]; at 11.0 µM 92% | [13]; at 33.0 µM 99% | [13]; at 100.0 µM 97% | [14]; [16] 82% | [14]; [17] 97% | [14]; at 50.0 µM 98.6% | [15]; at 11.0 µM 94% | [15]; at 33.0 µM 98% | [15]; at 100.0 µM 97%

O=C(O)CNC(=S)Nc1ccccc1
inactive: [1]; at 1.2 µM -72% | [1]; at 3.7 µM -88% | [1]; at 11.0 µM -22% | [1]; at 33.0 µM 54% | [2]; at 1.2 µM -52% | [2]; at 3.7 µM -52% | [2]; at 11.0 µM -47% | [2]; at 33.0 µM 43% | [3]; at 1.2 µM -36% | [3]; at 3.7 µM -17% | [3]; at 11.0 µM 6% | [4]; at 1.2 µM -67% | [4]; at 3.7 µM -68% | [4]; [16] 51% | [4]; at 11.0 µM -48% | [4]; at 33.0 µM 53% | [4]; at 50.0 µM 4.35% and 69.5% | [5]; at 1.2 µM -68% | [5]; at 3.7 µM -21% | [5]; [16] 50% | [5]; at 11.0 µM -8% | [5]; at 33.0 µM 54% | [5]; at 50.0 µM 6.5% and 52.1% | [6]; at 1.2 µM -47% | [6]; at 3.7 µM -41% | [6]; at 11.0 µM -48% | [6]; at 33.0 µM 47% | [7]; [16] -9% | [7]; at 50.0 µM 5.2% and 64.6% | [8]; at 1.2 µM 2% | [8]; at 3.7 µM -9% | [8]; at 11.0 µM -3% | [8]; at 33.0 µM 52% | [9]; [16] 63% | [9]; at 50.0 µM 36.6% and 42% | [10]; at 1.2 µM -46% | [10]; at 3.7 µM -39% | [10]; [16] 6% | [10]; at 11.0 µM -15% | [10]; at 33.0 µM 49% | [10]; at 50.0 µM 8.5% and 53.4% | [11]; at 1.2 µM -74% | [11]; at 3.7 µM -64% | [11]; at 11.0 µM -49% | [11]; at 33.0 µM 31% | [12]; at 1.2 µM -63% | [12]; at 3.7 µM -56% | [12]; at 11.0 µM -30% | [12]; at 33.0 µM 53% | [13]; at 1.2 µM -55% | [13]; at 3.7 µM -51% | [13]; at 11.0 µM -39% | [13]; at 33.0 µM 56% | [14]; [16] 33% | [14]; at 50.0 µM 3.45% and 54.6% | [15]; at 1.2 µM -56% | [15]; at 3.7 µM -17% | [15]; at 11.0 µM -21% | [15]; at 33.0 µM 53%
active: [1]; at 100.0 µM 85% | [2]; at 100.0 µM 91% | [3]; at 33.0 µM 77% | [3]; at 100.0 µM 94% | [4]; [17] 82% | [4]; at 100.0 µM 93% | [5]; [17] 85% | [5]; at 100.0 µM 90% | [6]; at 100.0 µM 91% | [7]; [17] 91% | [8]; at 100.0 µM 86% | [9]; [17] 92% | [10]; [17] 85% | [10]; at 100.0 µM 89% | [11]; at 100.0 µM 88% | [12]; at 100.0 µM 93% | [13]; at 100.0 µM 91% | [14]; [17] 70% | [15]; at 100.0 µM 82%

CCOC1Oc2ccccc2-c2nc(N)ncc21 (stereo unspecified)
inactive: [1]; at 1.2 µM 7% | [1]; at 3.7 µM 6% | [1]; at 11.0 µM 3% | [1]; at 33.0 µM 3% | [1]; at 100.0 µM -5% | [2]; at 1.2 µM -4% | [2]; at 3.7 µM -1% | [2]; at 11.0 µM 1% | [2]; at 33.0 µM -1% | [2]; at 100.0 µM -14% | [3]; at 1.2 µM -2% | [3]; at 3.7 µM 10% | [3]; at 11.0 µM 4% | [3]; at 33.0 µM 9% | [3]; at 100.0 µM 6% | [4]; at 1.2 µM -2% | [4]; at 3.7 µM -13% | [4]; [16] 17% | [4]; at 11.0 µM -5% | [4]; at 33.0 µM 0% | [4]; at 100.0 µM -33% | [5]; at 1.2 µM 13% | [5]; at 3.7 µM 6% | [5]; [16] 3% | [5]; at 11.0 µM -2% | [5]; at 33.0 µM -8% | [5]; [17] 39%
active: [4]; [17] 75% | [4]; at 50.0 µM 88.3% | [5]; at 50.0 µM 85.4%
